# Rango release inh: prevents RanGTP from dissociating the Rango-importin beta complex; 340,000 compounds, 0.071% hits; O95149+P62826; AID 540253; Biochemical FRET Rango-importin beta, RanGTP-induced dissociation; Potency, µM (top dose mostly 46.1 µM), without a hit: top-dose activity change, negative = inhibition; calls by dose curve; note: potency is the fitted concentration of half-maximal effect; % of control where 0% means no effect; nearly all actives have a fitted effect of over 45% in size
#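 Rango FRET biosensor (snurportin-1 IBB flanked by N-terminal EYFP and C-terminal CFP10) at 0.1 uM, with 0.25 uM importin beta in PBS, 1mM DTT, 0.02% Tween-20, 0.1% BSA. 0.6 uM Ran, 2mM GTP and 0.2 uM RCC1 were then added for 45 min at room temperature. Inhibition read as loss of FRET rise.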
# KAT2A inh: blocks human GCN5L2 histone acetyltransferase. Q92830. GCN5L2 HAT assay, ThioGlo1 CoA-SH fluorescence. Potency, µM (series often up to 58.9 µM), for the others: at the highest dose activity change, negative = inhibition, hits mostly inhibitors. 390,000 compounds, 0.21% hits. AID 504327; note: potency is the fitted concentration of half-maximal effect; % is set by controls: 0 for no effect and ±100 for the full control effect
#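 Compounds, pin-transferred from DMSO stocks, meet 20nM GCN5L2 for 15 min before the reaction begins with H3(1-25) peptide (75uM) and acetyl-CoA (70uM). Thiol-reactive ThioGlo1 reports CoA release over 20 min at room temperature.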
# PLK1 PBD inh: PLK1 (human) polo-box domain binding inhibition. P53350. Plk1 PBD binding of FITC phosphopeptide, fluorescence polarization. Potency, µM, inactives show max response, negative = inhibition, usual class: inhibitors. 360,000 compounds, 2.8% hits; note: potency is the fitted concentration of half-maximal effect; series mostly up to about 57 µM; % is set by controls: 0 for no effect and ±100 for the full control effect; nearly all actives have a fitted effect of over 65% in size
# Rango-impB inh: Rango-importin beta binding inhibition; Q14974; Rango CFP/YFP FRET sensor + importin beta, 45 min; Potency, µM (series often up to 92.2 µM), inactives show top-dose inhibition of complex formation; 340,000 compounds, 0.031% hits; AID 540263; calls by dose curve;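 note: potency is the fitted concentration of half-maximal effect; 0% = DMSO wells and 100% = buffer wells lacking importin beta; nearly all actives have a fitted effect of over 15% in size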
#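 FRET biosensor Rango (snurportin 1 IBB between N-terminal EYFP and C-terminal Cerulean), 50 nM in PBS/1 mM DTT/0.02% Tween-20/0.1% BSA, preincubated 5 min RT with compound; 0.125 microM importin beta added, 45 min RT, CFP/YFP FRET ratio read.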
# VDR inhibitor: inhibitors of human vitamin D receptor; Potency, µM, for the others: max response, negative = inhibition, hits mostly inhibitors; P11473; VDR-SRC2-3 peptide fluorescence polarization, 2 h; 400,000 compounds, 0.93% hits; note: potency is the fitted concentration of half-maximal effect; % is set by controls: 0 for no effect and ±100 for the full control effect
#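 VDR–SRC2-3 interaction, FP format. Cmpds 23 nl via pintool, brief spin, 2 h ambient incubation.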
# PI5P4Ka inh: blocks human PI5P4K alpha kinase activity | AID 652105 | PI5P4Kalpha enzyme, ADP-Glo luminescence, 60 min; stronger effect = lower value | max response, % | P48426 | 330,000 compounds, 1.2% hits; active = max response of -50% or lower; inconclusive = between -30% and -50%; inactive = -30% or higher; note: value at the top dose of about 77 µM; % is set by controls: 0 for no effect and ±100 for the full control effect
# Target sequence (P48426 whole entry, looked up): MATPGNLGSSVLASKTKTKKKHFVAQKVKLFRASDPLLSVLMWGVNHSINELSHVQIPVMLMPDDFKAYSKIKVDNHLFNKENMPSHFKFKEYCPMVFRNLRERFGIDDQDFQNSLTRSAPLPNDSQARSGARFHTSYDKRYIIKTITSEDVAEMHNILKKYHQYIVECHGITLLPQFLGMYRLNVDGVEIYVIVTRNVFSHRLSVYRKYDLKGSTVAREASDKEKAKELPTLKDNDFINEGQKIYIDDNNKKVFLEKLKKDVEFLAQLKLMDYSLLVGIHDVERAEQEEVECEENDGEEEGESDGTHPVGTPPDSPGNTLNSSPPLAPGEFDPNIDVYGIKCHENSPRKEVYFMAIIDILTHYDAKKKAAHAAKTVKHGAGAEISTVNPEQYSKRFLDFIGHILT
#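 Quantitative HTS of the MLSMR library against PI5P4Kalpha with substrate. ATP added last at 5 microM final; room temperature, 60 minutes. Remaining ATP depleted, ADP converted and read as luminescence.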
# VDR inh confirm: confirmation of human vitamin D receptor inhibitors. shares compounds with VDR inhibitor. VDR-coactivator inhibition assay, qHTS confirmation. Potency, µM, usual class: inhibitors. 840 compounds, 89% hits. AID 602199; note: potency is the fitted concentration of half-maximal effect
# VDR FP: blocks human VDR-coactivator binding in fluorescein assay. Potency, µM (highest dose often 57.1 µM), without a hit: at the highest dose activity change, negative = inhibition, hits mostly inhibitors. VDR-coactivator binding, fluorescein fluorescence polarization. AID 602200. 840 compounds, 48% hits. shares compounds with VDR inhibitor; note: potency is the fitted concentration of half-maximal effect
# VDR bla: confirmation of human vitamin D receptor inhibitors in reporter cells; 840 compounds, 23% hits; Potency, µM (highest dose often 46.1 µM), for the others: at the top dose activity change, negative = inhibition, usual class: inhibitors; VDR beta-lactamase reporter cells, FRET ratio; cells co-treated with VDR agonist LG190178; shares compounds with VDR inhibitor; note: potency is the fitted concentration of half-maximal effect; % is set by controls: 0 for no effect and ±100 for the full control effect
# VDR viability: cytotoxic in counter-screen for VDR inhibitors. AID 602204. 840 compounds, 18% hits. cytotoxicity counter-screen, cell viability, qHTS. Potency, µM (series often up to 48.3 µM), for inactives: at the top dose activity change, negative = cytotoxicity, usual class: cytotoxic. shares compounds with VDR inhibitor;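 note: potency is the fitted concentration of half-maximal effect; plate controls were DMSO for no effect and high-concentration cycloheximide for full effect; nearly all actives have a fitted effect of over 75% in size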
# Numbers without * were called inactive; ? = inconclusive; / = no result shown; [ ] = dose if it differs, or a comment. Rows were chosen to be rich in hits. Some 3.6% of all compounds tested hit in one or more screens of this group. Unless noted, calls come from the whole dose curve; as a rule, active = well fitted curve in the direction sought with a large enough effect; inconclusive = small, poorly fitted or top-dose-only effect, or another doubt; inactive = no such curve, though single readings can be large; an effect the other way counts as inactive or inconclusive.
SMILES,Rango release inh,KAT2A inh,PLK1 PBD inh,Rango-impB inh,VDR inhibitor,PI5P4Ka inh,VDR inh confirm,VDR FP,VDR bla,VDR viability
O=C1c2cccnc2C(=O)N1C1CCCCC1,9.4%,-3.5%,-4.6%,-0.5%,-5.9%,/,/,/,/,/
CC(C)(C)C(=O)Nc1ccc2c(c1)C(=O)C(=O)c1ccccc1-2,/,/,/,/,8.91µM*,/,1.26*,1µM*,4.11µM*,5.97µM*
O=C1Nc2ccccc2/C1=C\C(=O)c1ccccc1,-11.5%,-1.0%,18.9µM*,0.7%,?,1.2,8.91*,3.55µM*,?,?
Cc1cc2nc(-c3cccc(Cl)c3)c(Cc3cccc(Cl)c3)n2c(C)c1Br,/,/,-9.0%,/,/,-0.5,/,/,/,/
FC(F)(F)c1cccc(Sc2nc(-c3ccccc3)nnc2C(F)(F)F)c1,-4.3%,-7.1%,-21.4%,0.5%,31.6µM*,1.8,15*,?,?,?
CCCc1nnc(NC(=O)c2nc(S(=O)(=O)Cc3ccc(C)cc3)ncc2Cl)s1,2.5%,-26.4%,-20.9%,6.0%,28.2µM*,-3.8,?,7.94µM*,18.4µM*,20.6µM*
O=S(=O)(N/N=C1/CC(c2ccccc2)Oc2ccccc21)c1ccccc1 (stereo not drawn),4.4%,/,-4.8%,-0.6%,-2.5%,-2.3,/,/,/,/
O=C(COc1ccccc1)N(Cc1cccc(F)c1)C1CCS(=O)(=O)C1 (stereo not drawn),-24.1%,1.1%,-10.9%,-0.3%,2.5%,2.2,/,/,/,/
CCc1nn(CC(=O)NCCc2ccc(OC)cc2OC)c(=O)c2cc3c(OC)cccc3n12,/,-5.6%,/,/,2.5%,/,/,/,/,/
CCCS(=O)(=O)c1ncc(Cl)c(C(=O)Nc2sc3c(c2C(=O)NCC)CCCC3)n1,/,/,/,/,/,/,3.16*,?,5.8µM*,?
COc1ccc(-c2cc(C)nc3c(-c4ccc(OC)c(OC)c4)c(C)nn23)cc1,/,-10.7%,/,/,0.5%,/,/,/,/,/
CN(c1ccccc1)S(=O)(=O)c1ccc(NC(=O)c2nc(S(C)(=O)=O)ncc2Cl)cc1,0.8%,-3.5%,16.8µM*,?,20µM*,3.3,3.77*,3.55µM*,3.66µM*,8.2µM*
O=[N+]([O-])c1ccc(Cl)c(S(=O)(=O)/N=C(/Sc2ccc(Br)cc2)c2ccccc2)c1,/,/,/,/,?,/,7.08*,5.01µM*,9.6%,7.7%
Cc1ccc(CSc2ncc(Cl)c(C(=O)NCCc3ccc(S(N)(=O)=O)cc3)n2)cc1,/,-28.4%,/,/,4.6%,/,/,/,/,/
NC(=O)COc1ccc(/C=C2\C(=O)ON=C2c2ccccc2)cc1,-5.9%,-10.2%,2.12µM*,0.3%,?,?,8.91*,12.6µM*,?,?
O=C(C1CCCN(S(=O)(=O)c2cccc3nsnc23)C1)N1CCN(c2ccccc2)CC1 (stereo not drawn),/,-4.1%,/,/,-2.9%,/,/,/,/,/
O=C(/C=C/c1ccc(N2CCCCC2)c([N+](=O)[O-])c1)c1ccc(O)cc1,36.9%,-10.0%,-6.5%,-0.6%,?,-3.2,/,/,/,/

# High-throughput results: PubChem, National Center for Advancing Translational Sciences (NCATS)
